Source: PubChem BioAssay (several laboratories)
NSD2 HMT inh: blocks human histone methyltransferase NSD2. O96028. NSD2 peptide methylation, AlphaScreen, 120 min. inhibition, % at 12.5 µM. 310,000 compounds, 0.54% hits; in the data active = inhibition above about 50%
Vif inh: blocks HIV Vif function | 340,000 compounds, 0.35% hits | HEK293T cells, Vif self-association by quenched fluorescence, imaging, 24 h | inhibition, % at 7.49 µM; in the data active = inhibition above about 50%, passing the limit was not always enough
DSG3 Ab inh: human desmoglein-3 autoantibody binding inhibition; binding (percent of control), % at 10 µM; AID 588358; P32926; 310,000 compounds, 0.48% hits; DSG3-coupled beads, scFv-anti-DSG3-GFP binding, flow cytometry; active compounds read low;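 active = binding more than 3 SD below its plate's average and above zero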;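 also: hits lower antibody fragment binding to DSG3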
CaV13 ICDI inh: Disruptors of the CACNA1D IQ motif to Ca2+-dependent inactivation inhibitor domain association, primary screening, Förster resonance energy transfer in intact living …; HEK cells, CFP/YFP FRET ICDI-IQ, plate reader, 10 min; percent FRET-ratio fall versus neutral wells; 340,000 compounds, 0.098% hits; AID 743397; inhibition, % at 12.3 µM;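 active = mean replicate inhibition of at least 30% and at least 1% of replicates passing that level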;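 also: 0% = median of the neutral control wells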
ATG4B inhibitor: blocks human ATG4B protease cleavage of LC3 substrate. Q9Y4P1. ATG4B cleavage of LC3-PLA2, NBD-HPC fluorescence, 1 h. inhibition, % at 8.33 µM. 340,000 compounds, 0.51% hits; in the data active = inhibition above about 40%
Target sequence (Q9Y4P1 whole entry, looked up): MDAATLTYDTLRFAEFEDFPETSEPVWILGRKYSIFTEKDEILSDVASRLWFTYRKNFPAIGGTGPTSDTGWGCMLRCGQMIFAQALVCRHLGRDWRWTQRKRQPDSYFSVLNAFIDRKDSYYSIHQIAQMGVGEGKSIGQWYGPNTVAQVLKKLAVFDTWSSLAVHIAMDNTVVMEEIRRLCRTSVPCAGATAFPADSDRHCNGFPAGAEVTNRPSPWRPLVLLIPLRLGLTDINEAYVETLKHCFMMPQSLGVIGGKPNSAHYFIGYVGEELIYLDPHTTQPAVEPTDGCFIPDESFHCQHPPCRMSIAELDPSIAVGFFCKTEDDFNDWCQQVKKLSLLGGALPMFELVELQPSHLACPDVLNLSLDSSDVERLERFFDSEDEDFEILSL
Glyco luc inh: blocks N-linked glycosylation in D54 reporter cells; D54 ERlucT glycosylation luciferase reporter, 24 h; percent of 100 nM tunicamycin response; reporter increase, % at 12.5 µM; 360,000 compounds, 0.23% hits; AID 588692;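 active = mean luciferase reporter signal, scaled so untreated is 0 and the glycosylation-blocking control 100, at or above a set limit in every replicate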;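 also: luciferase carries N-glycosylation sites so blocking glycosylation raises the light; 0% = median of neutral control wells and 100% = median of 100 nM tunicamycin wells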
An asterisk follows results filed as active; i = inactive; ? = inconclusive; nt = no result shown; + = active, no number; ! = repeats disagree. A selection: hits, their analogues and other compounds. The true share with any hit is near 1.9%.

SMILES	NSD2 HMT inh	Vif inh	DSG3 Ab inh	CaV13 ICDI inh	ATG4B inhibitor	Glyco luc inh
COc1ccc2c(c1OC)C(=O)OC2C1c2c(cc3c(c2OC)OCO3)CCN1C (stereo not drawn)	nt	-2	112	-5	3	1
CSCCC(NC(=O)C12CC3CC(CC(C3)C1)C2)C(=O)OCC(=O)c1ccc(C)cc1 (stereo not drawn)	-2	-1	53*	-3	17	2
Cc1occc1C(=O)Nc1ccc2c(c1)CCC2	5	-4	103	-7	-2	-3
O=C(NNC(=S)Nc1ccccc1)NNC(=S)Nc1ccccc1	-7	4	104	-4	-5	2
CCC(=O)N1C(C(=O)NCc2ccc(OC)cc2)CSC1c1ccc(OC)cc1 (stereo not drawn)	nt	-7	104	45*	-2	1
CCN(CC)CC(C)CNC(=O)CC(C(=O)N1CCc2ccccc21)n1ccnc1 (stereo not drawn)	19	123*	104	-3	1	-1
Nc1ccccc1SCC(=O)Nc1ccc(N2CCOCC2)cc1	-1	57*	95	-5	-11	5
COc1cccc(CCc2nnc(CCC(=O)N3CCCC3c3nccs3)o2)c1 (stereo not drawn)	4	9	95	0	-4	2
COc1ccc2nc3cc([N+](=O)[O-])ccc3c(NNc3ccc([N+](=O)[O-])cc3)c2c1	0	67*	81	-10	1	-10
CCOC(=O)C1CCCN(CC(=O)Nc2c(C(=O)OC)[nH]c3ccc(Cl)cc23)C1 (stereo not drawn)	-2	61*	105	-4	-5	-2
COc1ccccc1-c1cc(C(F)(F)F)nc(S(=O)(=O)CCCC(=O)Nc2cc(C)on2)n1	14	60*	92	0	-9	-17
O=C1/C(=C/c2cccc([N+](=O)[O-])c2)CCc2ccccc21	2	136*	86	-6	15	12
CCOCCCNC(=S)N1CCCN(c2nc3cc(C)c(C)cc3cc2C#N)CC1	-6	0	96	94*	-2	-2
c1ccc(COc2ccc(-c3cc4nc(NCCOc5ccccc5)ccn4n3)cc2)cc1	-1	-10	nt	-6	nt	-3
CCCn1c(C)nc2c(c1=O)c1nc3ccccc3nc1n2CCC1=CCCCC1	-3	-25	106	-7	-17	-3
COCC(C)NS(=O)(=O)c1ccc(C(=O)NCCCn2ccc3ccccc32)cc1 (stereo not drawn)	1	0	100	-4	-1	0
CCc1nn2c(NCCCO)cc(C)nc2c1-c1ccc(F)cc1	0	-15	93	-2	2	28*
CC(=O)c1ccc(N2C(=O)CC(N3CCN(S(=O)(=O)c4cc(C)ccc4C)CC3)C2=O)cc1 (stereo not drawn)	1	16	89	-6	-7	2
COc1ccc(NC(=S)N2CCN(C/C=C/c3ccccc3)CC2)cc1OC	4	65*	101	nt	-12	-3
C/C=C\C=C/C(=O)Nc1cccc(C2=NOC3(C2)C[C@@H](C(N)=O)N(C(=O)C2(C)CC2)C3)c1 (stereo partly drawn)	nt	nt	91*	-6	-9	0
COc1ccccc1-c1cc(NC=O)c2ncc(-c3cccc(C(C)=O)c3)n2c1	2	nt	nt	-6	nt	?
Cc1cccc(C)c1NC(=O)CNC(=O)c1ccccc1OCc1ccccc1	-1	10	112	-6	9	-2
CN(C)c1nc(N)ncc1-c1ccc(Oc2ccccc2)cc1	-2	-7	79*	-3	-2	-4
OCCCN1CCN(CCCOc2ccccc2-c2ccccc2)CC1	12	-1	118	-4	-2	-1
CCN(CC)CCN1C2=C(C(=O)CC(C)(C)C2)C(c2cccc(F)c2)C2=C1CC(C)(C)CC2=O	nt	-10	112	123*	-7	1
SMILES	NSD2 HMT inh	Vif inh	DSG3 Ab inh	CaV13 ICDI inh	ATG4B inhibitor	Glyco luc inh
Oc1ccc(NCc2ccccc2OCc2ccccc2)cc1	2	7	122	-2	12	52*
Cc1ccc(NP(=O)(c2ccc(N(C)C)cc2NC(=O)c2cccs2)N2CCOCC2)cc1 (stereo not drawn)	0	-3	98	-5	-5	-3
Cc1ccc(CN2CCC(C(=O)Nc3ccc(Oc4cccnc4)cc3)CC2)cc1	1	-3	115	1	-2	-5
Cc1cc(NC(=O)CCC(=O)N(CC2CCCO2)C(C(=O)NC2CCCC2)c2ccccc2C)no1 (stereo not drawn)	1	-20	nt	nt	0	1
CCOC(=O)/C(C#N)=C\c1cc(C)n(-c2ccccc2)c1C	-3	0	102	-4	-2	-15
C=CCn1c(N)c(C(=O)OC(C)CC)c2nc3ccccc3nc21 (stereo not drawn)	-8	-2	94	nt	-4	8
COc1ccc(-c2oc3ncnc(NCCCN(C)C)c3c2-c2ccc(OC)cc2)cc1	7	11	106	-5	6	-3
CCCNC(=O)c1cc(-c2ccco2)on1	0	-5	99	-10	-3	81*
Cc1ccnc(NC(=O)C(Cc2ccccc2)NC(=O)c2ccccc2)c1 (stereo not drawn)	1	-3	99	-6	-6	25*
COc1ccccc1NC(=S)NN=C(C)c1ccccn1	6	-14	-0.8*	-10	0	-11
CC(C)(C)c1nnc(NS(=O)(=O)c2cc(Cl)ccc2Cl)s1	-1	6	112	-3	0	1
COc1cc(OC)c(OC)cc1CCC(C)NCCC(c1ccccc1)c1ccccc1 (stereo not drawn)	71*	-7	100	-4	8	4
CC(=O)Nc1cccc(-c2csc(Nc3ccccn3)n2)c1	1	-14	70*	-13	-20	-9
COc1ccc(-c2cc(C(F)(F)F)nc(S(=O)(=O)CCCC(=O)Nc3cc(C)on3)n2)cc1OC	-8	89*	nt	-3	-4	-10
O=C(COc1cccc(Cl)c1)Nc1ccc2c(c1)CCC2	-3	105*	119	-19	29	3
O=C(NCCCCCCNC(=O)OCc1ccccc1)OCc1ccccc1	-3	34	6.8*	-6	-10	1
Cc1cc(C(=O)Nc2ccccc2C)c2ccccc2n1	-1	-11	115	-19	-3	1
Cc1ccc(CCNS(=O)(=O)c2c(C)nc3sccn3c2=O)cc1	nt	-2	112	-6	-6	1
CCOC(=O)Nc1ccc2c(c1)ncn2C1CCCCC1	-4	82*	104	-9	1	-1
COC(=O)c1ccc2c(c1)C(=O)/C(=C/c1ccc(C)cc1)O2	-1	-6	112	-3	3	4
Cc1cc2nc3n(c2cc1C)CC1CC(C(=O)NCc2cccc(Br)c2)N(C)C31 (stereo not drawn)	nt	nt	117	-10	-1	4
COc1cc(COc2ccc(S(=O)(=O)N3CCOCC3)cc2[N+](=O)[O-])ccc1OC(F)F	-2	57*	101	-3	-10	-3
CC(/C=C1\SC(=S)N(NC(=O)c2ccccc2C)C1=O)=C\c1ccccc1	-1	-2	nt	-6	23	4
C#CCOCCOCCOCCNc1nc(N2CCN(C(=O)CCCCCCCCCCNC(=O)Cn3cc(CCCCCN)nn3)CC2)nc(N2CCN(C(=O)CCCCCCCCCCNC(=O)[C@H](CO)n3cc(CCCCCN)nn3)CC2)n1	nt	54*	108	nt	7	2
N#Cc1c(N)n(CCc2ccc(F)cc2)c2nc3ccccc3nc12	-1	-7	108	nt	-8	58*
Cn1c(-c2ccc3c(c2)OCO3)cnc1NCc1ccccc1	6	16	98	-6	4	2
